Reference: the antibiotic and cytotoxicity screens of Wong et al. (2023)
Screen size: about 39,000 compounds; about 3,300 (8.5%) were called active. This is one part of a sample in which actives are shown more often than they occur.

Tested on: HepG2
Assay: cytotoxicity call (relative viability < 0.9)
Conditions: 10 µM

Compound	cytotoxicity call
C[C@@H]1CN([C@H](C)CO)C(=O)c2cccc(NC(=O)c3cnccn3)c2O[C@H]1CN(C)CC1CCCCC1	inactive
C[C@@H]1CCCCO[C@@H](CN(C)S(=O)(=O)c2cn(C)cn2)[C@@H](C)CN([C@H](C)CO)C(=O)c2cc(NS(C)(=O)=O)ccc2O1	inactive
C[C@H]1CN([C@@H](C)CO)C(=O)c2cccc(NC(=O)Nc3ccc4c(c3)OCO4)c2O[C@@H]1CN(C)Cc1ccc(-c2ccccc2)cc1	inactive
C[C@H](CO)N1C[C@H](C)[C@H](CN(C)Cc2ccc(Cl)c(Cl)c2)Oc2ccc(NC(=O)Nc3ccc(C(F)(F)F)cc3)cc2CC1=O	inactive
CCOc1ccc2nc(S(N)(=O)=O)sc2c1	inactive
C[C@H]1CN([C@@H](C)CO)C(=O)Cc2cc(NS(C)(=O)=O)ccc2O[C@H]1CN(C)C	inactive
C[C@H]1CN([C@@H](C)CO)C(=O)c2cc(NC(=O)CCC(F)(F)F)ccc2O[C@H]1CN(C)Cc1ccc(C(F)(F)F)cc1	inactive
CC1C=CC=CC=CC=CC=CC=CC=CC(OC2OC(C)C(O)C(N)C2O)CC(O)C(C(=O)O)C(O)CC(=O)CC(O)CC(O)CC(O)CC(=O)CCCC(=O)CC(=O)OC1C(C)CC(C)C(O)CC(=O)c1ccc(N)cc1 (stereo not drawn)	active
C[C@@H]1CCCCO[C@H](CN(C)Cc2ccncc2)[C@@H](C)CN([C@H](C)CO)C(=O)c2cc(NC(=O)Nc3ccccc3)ccc2O1	inactive
Cc1ccc(S(=O)(=O)Nc2ccc3c(c2)C(=O)N([C@H](C)CO)C[C@@H](C)[C@H](CN(C)S(=O)(=O)c2ccc(Cl)cc2)OCCCC[C@@H](C)O3)cc1	active
Cc1cccc(CN(C)C[C@@H]2Oc3ncc(-c4cc5ccccc5o4)cc3C(=O)N([C@H](C)CO)C[C@@H]2C)c1	active
C[C@@H]1CCCCO[C@@H](CN(C)C(=O)CCCN(C)C)[C@H](C)CN([C@@H](C)CO)C(=O)c2cc(NS(=O)(=O)c3cn(C)cn3)ccc2O1	inactive
Cc1ncc([N+](=O)[O-])n1CCO	inactive
C[C@H]1CN([C@@H](C)CO)C(=O)Cc2cc(NC(=O)Nc3ccc(C(F)(F)F)cc3)ccc2O[C@H]1CN(C)CC1CCCCC1	active
COc1ccnc(N)c1	inactive
C[C@@H]1CCCCO[C@@H](CN(C)Cc2ccc3c(c2)OCO3)[C@@H](C)CN([C@@H](C)CO)C(=O)c2cc(NC(=O)Nc3cccc4ccccc34)ccc2O1	inactive
Cn1c(=O)c(F)c(Nc2ccc(I)cc2F)c2c(=O)n(C[C@@H](O)CO)cnc21	active

Compound	cytotoxicity call
Cc1noc(C)c1S(=O)(=O)Nc1cccc2c1O[C@@H](CN(C)CC1CC1)[C@@H](C)CN([C@H](C)CO)C2=O	inactive
Cc1ccc(S(=O)(=O)N(C)C[C@H]2OCCCC[C@H](C)Oc3ccc(NC(=O)Nc4c(C)noc4C)cc3C(=O)N([C@@H](C)CO)C[C@@H]2C)cc1	inactive
COc1ccccc1S(=O)(=O)N(C)C[C@@H]1Oc2cc(C#CCC(C)C)ccc2S(=O)(=O)N([C@H](C)CO)C[C@@H]1C	active
O=C(C[C@@H]1C[C@H]2c3cc(NC(=O)c4ccc5c(c4)OCO5)ccc3O[C@H]2[C@@H](CO)O1)NCc1ccc(Oc2ccccc2)cc1	inactive
O=C(Nc1ccccc1)c1ccccc1O	active
C[C@@H]1CN([C@@H](C)CO)C(=O)c2cccc(NC(=O)C3CCCCC3)c2O[C@@H]1CN(C)S(=O)(=O)c1cn(C)cn1	inactive
COc1oc(C(=O)NC2CCCCC2)c(-c2ccc(Cl)cc2)c1S(=O)(=O)c1ccc(Br)cc1	inactive
COc1ccc(CN(C)C[C@@H]2OCCCC[C@H](C)Oc3ccc(NC(=O)Nc4ccc5c(c4)OCO5)cc3C(=O)N([C@H](C)CO)C[C@H]2C)cc1	inactive
Cc1cc(C(=O)Nc2cccc3c2O[C@H](CN(C)C(=O)Nc2ccc4c(c2)OCO4)[C@H](C)CN([C@@H](C)CO)C3=O)n(C)n1	inactive
CC(C)NC(=O)Nc1cccc2c1O[C@@H](CN(C)C(=O)NC1CCCCC1)[C@@H](C)CN([C@H](C)CO)C2=O	inactive
C[C@@H]1CCCCO[C@@H](CN(C)S(=O)(=O)c2cccs2)[C@H](C)CN([C@@H](C)CO)C(=O)c2cc(NC(=O)C3CCCCC3)ccc2O1	inactive
Cc1ccc(S(=O)(=O)N(C)C[C@@H]2OCCCC[C@@H](C)Oc3ccc(NC(=O)Nc4c(C)noc4C)cc3C(=O)N([C@@H](C)CO)C[C@H]2C)cc1	inactive
C[C@H](CO)N1C[C@H](C)[C@H](CN(C)S(=O)(=O)c2cn(C)cn2)Oc2ccc(N(C)C)cc2CC1=O	inactive
Cc1noc(C)c1NC(=O)N(C)C[C@H]1Oc2ccc(NS(=O)(=O)c3ccccc3)cc2CC(=O)N([C@@H](C)CO)C[C@@H]1C	inactive
C[C@H]1CN([C@@H](C)CO)C(=O)c2cc(NS(=O)(=O)c3cn(C)cn3)ccc2O[C@H]1CN(C)C(=O)Nc1ccc2c(c1)OCO2	inactive
C[C@@H]1CN([C@@H](C)CO)C(=O)c2cc(NC(=O)Nc3cccc4ccccc34)ccc2O[C@@H](C)CCCCO[C@H]1CN(C)Cc1ccc2c(c1)OCO2	active
Cn1c(CNc2ccccc2)cc(=O)n(C)c1=O	inactive
